Structures are written as SMILES. Unmarked numbers belong to inactive results. Inconclusive results are not listed. Active and inactive are the calls of the source. Calls follow the shape of the dose curve; as a rule, active = well fitted curve in the direction sought with a large enough effect; inconclusive = small, poorly fitted or top-dose-only effect, or another doubt; inactive = no such curve, though single readings can be large; an effect the other way counts as inactive or inconclusive.

Among the data in PubChem BioAssay (NCATS) are outcome and Potency values, retold here.

Experiment [1] can be described thus: Cellular Toxicity (caspase-3) SK-N-SH (AID 661). In a few lines: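 SK-N-SH human neuroblastoma cells (1500/well) were treated with compounds for 16 hr at 37 °C in complete medium; caspase 3/7 activity was read by Caspase-Glo luminescence. AC50 came from Hill fits of data normalized to DMSO and 10 uM staurosporine.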
The nature of experiment [2]: Cellular Toxicity (caspase-3) H-4-II-E (AID 663).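 Also: cells exposed to compound for 16 hr before readout.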 The procedure, abridged:
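Rat hepatoma H-4-II-E cells (1500/well) plated 5 hr, then exposed to compound titrations for 16 hr at 37 °C. Caspase-Glo 3/7 luminescence read after 20 min at RT; data normalized to DMSO and 100 uM tamoxifen, AC50 from Hill fits.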

A short description of experiment [3]: Cellular Toxicity (caspase-3) Hek293 (AID 664).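 Also: cells exposed to compound for 16 h at 37 °C before readout.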 In a few lines: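 HEK293 cells were exposed to compounds in complete medium for 16 hr at 37 °C, then caspase-3/7 activity was read by Caspase-Glo 3/7 luminescence after 20 min at room temperature. Data normalized to DMSO and 100 uM tamoxifen; AC50 from Hill fits.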
Experiment [4] is described as follows: Cellular Toxicity (caspase-3) N2a (AID 665).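 Also: compound exposure lasted 16 h at 37 °C before readout.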 The procedure, abridged:
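Mouse N2a neuroblastoma cells (1500/well) were treated with compounds for 16 h at 37 °C, then caspase-3/7 activity was read by Caspase-Glo luminescence after 1 h at room temperature. Data were normalized to DMSO and 10 uM staurosporine; AC50 from Hill fits.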

A short description of experiment [5]: Cellular Toxicity (caspase-3) NIH 3T3 (AID 666).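 Also: caspase signal read after 16 h compound exposure.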 The procedure, abridged:
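Mouse NIH 3T3 fibroblasts (1000 cells/well) were treated with compound for 16 hr at 37°C in complete medium; caspase-3/7 activity was read by Caspase-Glo luminescence. Normalized to DMSO and 100 uM tamoxifen; AC50 from Hill fits.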

Experiment [6] in a line: Cell Viability - LYMP2-001 (AID 921). Also: potency is read from the fitted curve at half-maximal effect; nearly all actives have a fitted effect of over 70% in size. The conditions noted are these: LYMP2-001 lymphoblastoid cell viability. In a few lines: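 qHTS, 1536-well; lymphoblastoid cells, 24 hr compound, 37 C; ATP by CellTiter-Glo, 30 min RT; luminescence; Hill-fit AC50.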
Experiment [7] can be described thus: MultiTox-Fluor Cytotoxicity Assay - LYMP1-001 - Dead Cells (AID 946). The procedure, abridged:
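AC50 from Hill fit of concentration-response; data normalized to DMSO (basal) and 15 uM tetraoctylammonium bromide (100%). LYMP1-001 lymphoblastoid cells, 2500/well, 16 hr compound at 37 C; dead-cell protease fluorescence, Ex/Em 485/520.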

Experiment [8] is described as follows: Cell Viability - LYMP1-002 - Assay at 16 hr (AID 948). Also: potency is read from the fitted curve at half-maximal effect. The conditions noted are these: LYMP1-002 lymphoblastoid cell viability. The procedure, abridged: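 Acute cytotoxicity is scored as a concentration-dependent fall in intracellular ATP in a human lymphoblastoid line (LYMP1-002) after 16 hr compound exposure at 37 C, measured by luciferase luminescence.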

The nature of experiment [9]: MultiTox-Fluor Cytotoxicity Assay - LYMP1-002 - Dead Cells (AID 960). Also: nearly all actives have a fitted effect of over 60% in size. The procedure, abridged:
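Human lymphoblastoid cells (LYMP1-002), 2500/well in complete medium, were exposed to compounds for 16 hr at 37 C. Dead-cell protease activity was read as bis-AAF-R110 fluorescence (Ex/Em 485/520), normalized to DMSO and 15 uM tetraoctylammonium bromide; AC50 from Hill fits.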

Experiment [10] is described as follows: MultiTox-Fluor Cytotoxicity Assay - LYMP1-003 - Dead Cells (AID 961). Also: nearly all actives have a fitted effect of over 70% in size. In a few lines: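 Human lymphoblastoid LYMP1-003 cells (2500/well) were treated with compounds for 16 hr at 37 C in complete medium. Dead-cell protease release was read by bis-AAF-R110 fluorescence (Ex/Em 485/520). AC50 came from Hill fits, normalized to DMSO and 15 uM tetraoctylammonium bromide.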

Experiment [11] can be described thus: MultiTox-Fluor Cytotoxicity Assay - LYMP1-003 - Live Cells (AID 962). Also: potency is read from the fitted curve at half-maximal effect. The conditions noted are these: LYMP1-003 lymphoblastoid cells, MultiTox-Fluor live-cell protease fluorescence. In a few lines: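 LYMP1-003 human lymphoblastoid cells (2500/well) in complete medium were preincubated 5 hr at 37 C, then exposed to compounds for 16 hr at 37 C. Live-cell protease cleavage of GF-AFC read by fluorescence (Ex/Em 405/510); AC50 from Hill fits.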

Experiment [12] is described as follows: Cell Viability - LYMP1-003 - Assay at 24 hr (AID 963). Also: potency is read from the fitted curve at half-maximal effect. The conditions noted are these: LYMP1-003 lymphoblastoid cell viability. In a few lines:
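Human lymphoblastoid LYMP1-003 cells (2500/well) were rested 5 hr at 37 C, then exposed to compounds in complete medium for 24 hr at 37 C. Cellular ATP was quantified by CellTiter-Glo luminescence, and AC50 values came from Hill fits of concentration-response data.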

The nature of experiment [13]: Cell Viability - LYMP1-003 - Assay at 40 hr (AID 964). Also: potency is read from the fitted curve at half-maximal effect; nearly all actives have a fitted effect of over 60% in size. The conditions noted are these: LYMP1-003 lymphoblastoid viability. In a few lines:
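Human lymphoblastoid LYMP1-003 cells, 2500/well in complete medium, rested 5 hr at 37 C, then exposed to compounds for 40 hr at 37 C. Viability read as intracellular ATP by CellTiter-Glo luminescence; AC50 from Hill fits of concentration-response data.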

A short description of experiment [14]: Cell Viability - LYMP2-003 (AID 965).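 Also: potency is read from the fitted curve at half-maximal effect; cells exposed to compounds for 24 h before reading; nearly all actives have a fitted effect of over 50% in size.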 The conditions noted are these: LYMP2-003 lymphoblastoid cell viability. The procedure, abridged: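 Acute cytotoxicity is scored as a concentration-dependent drop in intracellular ATP, measured by luciferase luminescence in human lymphoblastoid cells treated for 24 hours at 37 C. AC50 values derive from Hill-equation modelling.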

The nature of experiment [15]: Cell Viability - LYMP2-004 (AID 966). Also: potency is read from the fitted curve at half-maximal effect; nearly all actives have a fitted effect of over 65% in size. The conditions noted are these: LYMP2-004 lymphoblastoid cell viability, qHTS. In a few lines:
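Human lymphoblastoid cells (2500/well) in complete medium were treated with compounds for 24 hr at 37 C, then intracellular ATP was measured by CellTiter-Glo luminescence. AC50 values came from Hill-equation fits of concentration-response data.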

Experiment [16] can be described thus: Cell Viability - LYMP2-005 (AID 967). Also: potency is read from the fitted curve at half-maximal effect. The conditions noted are these: LYMP2-005 lymphoblastoid cell viability. In a few lines:
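qHTS viability screen in LYMP2-005 cells: 24 h at 37 C with compound, ATP luminescence via CellTiter-Glo, AC50 from Hill curves.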

Experiment [17] is described as follows: Cell Viability - LYMP2-009 (AID 968). Also: potency is read from the fitted curve at half-maximal effect; nearly all actives have a fitted effect of over 55% in size. The conditions noted are these: LYMP2-009 lymphoblastoid cell viability.
Experiment [18] is described as follows: Cell Viability - LYMP2-011 (AID 969). Also: potency is read from the fitted curve at half-maximal effect; nearly all actives have a fitted effect of over 60% in size. The conditions noted are these: LYMP2-011 lymphoblastoid cells viability. The procedure, abridged:
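Human lymphoblastoid cells (2500/well) were plated in complete medium, preincubated 5 hr at 37 C, then exposed to compounds for 24 hr at 37 C. Intracellular ATP was read by CellTiter-Glo luminescence, and AC50 came from Hill-equation concentration-response fits.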

A short description of experiment [19]: Cell Viability - LYMP2-013 (AID 970). Also: potency is read from the fitted curve at half-maximal effect; nearly all actives have a fitted effect of over 55% in size. The conditions noted are these: LYMP2-013 lymphoblastoid cells viability. In a few lines:
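Human lymphoblastoid cells, 2500/well, were preincubated 5 hr at 37 C, then treated with compounds for 24 hr at 37 C in complete medium. Intracellular ATP was read by CellTiter-Glo luminescence; AC50 from Hill-equation fits of concentration-response data.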

Experiment [20] is described as follows: Cell Viability - LYMP2-015 (AID 971). Also: potency is read from the fitted curve at half-maximal effect; nearly all actives have a fitted effect of over 55% in size. The conditions noted are these: LYMP2-015 lymphoblastoid cell viability. The procedure, abridged:
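Human lymphoblastoid cells (2500/well) in complete medium were preincubated 5 hr at 37 C, then compound-treated 24 hr at 37 C. Intracellular ATP was read by CellTiter-Glo luminescence after 30 min at room temperature; AC50 came from Hill-equation concentration-response fits.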

On to `O=C1c2c(O)ccc([N+](=O)[O-])c2C(=O)c2c([N+](=O)[O-])ccc(O)c21`, for which the compound was called inactive in [1], in [2], in [3], in [4], in [5] and in experiment [7]. Besides, the result in experiment [9] and in experiment [10] was inactive. Also, the Potency in experiment [6] is 50.1 µM (active); in [8], 39.8 µM (active); in experiment [11], 50.1 µM (active); in experiment [12], 39.8 µM (active); in experiment [13], 39.8 µM (active); in experiment [14], 31.6 µM (active). Besides, the Potency was 31.6 µM (active) in experiment [15]; 39.8 µM (active) in experiment [16]; 31.6 µM (active) in experiment [17]; 39.8 µM (active) in [18]; 50.1 µM (active) in experiment [19]; 31.6 µM (active) in experiment [20].
